Reference: PubChem BioAssay (NCATS)
Records with an inconclusive call do not appear. Calls of active or inactive are those of the source. Unless noted, calls come from the whole dose curve.

Legend:
[1] = molecular target: Glucocorticoid receptor (Homo sapiens) (UniProt P04150); assay: GR-GFP Redistribution (AID 450;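 active = compounds whose dose series gives a full or clear partial fitted curve of increased nuclear translocation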; note: potency is the fitted concentration of half-maximal effect); conditions: U2OS GR-GFP nuclear translocation, laser cytometry, 2 h
[2] = molecular target: Cytochrome P450 2C9 (Homo sapiens) (UniProt P11712); assay: qHTS Assay for Inhibitors and Substrates of Cytochrome P450 2C9 (AID 883; active = well fitted curve in the direction sought with a large enough effect; an effect the other way counts as inactive or inconclusive; note: nearly all actives have a fitted effect of over 60% in size; note: potency is the fitted concentration of half-maximal effect); conditions: recombinant CYP2C9, luciferin-H luminescence, 60 min; series mostly up to 57.1 µM
Summary of the method: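 Luminescent read-out of deoxyluciferin hydroxylation, normalized to 57uM sulphaphenazole (AC100). Reaction: 10nM enzyme, 100uM Luciferin-H (equal to KM), 25mM KPO4, 10 min compound preincubation, then 60 min with NADPH regeneration, both at 37C.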

[3] = molecular target: Glucocorticoid receptor (Homo sapiens) (UniProt P04150); assay: GR-EFC Redistribution (AID 451); conditions: CHO-K1 GR-EFC translocation, beta-gal luminescence, 2 h; note: potency is the fitted concentration of half-maximal effect
Summary of the method: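 Translocation of GR-ED fusion to nuclear EA restores b-gal, read by luminescence after 1 h room-temperature detection. Engineered CHO-K1 biosensor cells, 1,000/well, exposed 2 h at 37 C to titrations up to 46 uM final.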

[4] = molecular target: Cytochrome P450 2D6 (Homo sapiens) (UniProt P10635); assay: qHTS Assay for Inhibitors and Substrates of Cytochrome P450 2D6 (AID 891; active = well fitted curve in the direction sought with a large enough effect; an effect the other way counts as inactive or inconclusive;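 note: luciferin methyl ether substrate demethylated by CYP2D6 with NADPH regeneration; % is set by controls: 0 for no effect and ±100 for the full control effect; nearly all actives have a fitted effect of over 60% in size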); conditions: recombinant CYP2D6, luciferin-ME EGE luminescence; series mostly up to 57.1 µM
Summary of the method: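 Human CYP2D6 (5 nM) with 30 uM Luciferin-ME EGE (at Km) in 100 mM KPO4, compound preincubated 10 min, then NADPH regeneration system for 60 min at room temperature. Luciferin read by luminescence; normalized to 1.43 uM quinidine.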

[5] = molecular target: Bile acid receptor (Homo sapiens) (UniProt Q96RI1); assay: qHTS assay for small molecule antagonists of farnesoid X receptor signaling (AID 588526); conditions: HEK293T FXR-UAS-bla, beta-lactamase ratio, antagonist mode; series mostly up to 76.7 µM; note: % is set by controls: 0 for no effect and ±100 for the full control effect
Summary of the method: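 Beta-lactamase reporter antagonist mode: HEK293T FXR-UAS-bla cells, titrated compound, CDCA stimulation, 16 h 37 C, CCF4 dye 2 h RT. Data normalized to CDCA 50 uM and DMSO; Hill-fit IC50.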

[6] = molecular target: Glucocorticoid receptor (Homo sapiens) (UniProt P04150); assay: qHTS assay for small molecule agonists of glucocorticoid receptor signaling (AID 588532; active = well fitted curve in the direction sought with a large enough effect in the signal ratio, with a control signal flat; the % refers to the signal ratio;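 note: 100% = dexamethasone at 0.1 µM and 0% = DMSO only wells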); conditions: HeLa MMTV-bla, beta-lactamase ratio, agonist, 18 h; activation: stronger effect = higher value, percent of dexamethasone control, DMSO zero
Summary of the method: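 Agonist-mode qHTS: GRE-driven beta-lactamase in HeLa cells exposed 18 h to titrated compounds (up to 92 uM), then CCF4 ratio read after 2 h at RT; Hill-fitted EC50, efficacy relative to 0.1 uM dexamethasone.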

[7] = qHTS assay for small molecule antagonists of peroxisome proliferator-activated receptor delta signaling (AID 588535; active = well fitted inhibition curve with a large enough effect in the signal ratio, with a control signal flat, not every such curve was filed as active; the % refers to the signal ratio;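 for max response: cells co-treated with a PPAR-delta agonist as stimulator during compound exposure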); conditions: HEK293T PPARd-UAS-bla, beta-lactamase FRET ratio, 18 h; 460 nm channel
Summary of the method: (§1)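 Cell-based beta-lactamase assay in antagonist mode: 4000 HEK293T PPAR-delta-UAS-bla cells per well, 5 hr preincubation then 18 hr compound incubation at 37 C. IC50 obtained by Hill equation fitting.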

[8] = molecular target: Peroxisome proliferator-activated receptor delta (Homo sapiens) (UniProt Q03181); assay: as above; conditions: HEK293T PPARd-UAS-bla, beta-lactamase FRET ratio, 18 h; series mostly up to 76.7 µM
Summary of the method: as §1

[9] = molecular target: Peroxisome proliferator-activated receptor gamma (Homo sapiens) (UniProt P37231); assay: qHTS assay for small molecule agonists of peroxisome proliferator-activated receptor gamma signaling (AID 588536; active = well fitted curve in the direction sought with a large enough effect in the signal ratio, with a control signal flat, not every such curve was filed as active; the % refers to the signal ratio;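 note: 0% = DMSO basal wells and 100% = rosiglitazone at 2 µM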); conditions: HEK293 PPARg-UAS-bla, beta-lactamase ratio, 16 h; series mostly up to 76.7 µM
Summary of the method: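 PPAR-gamma-UAS-bla HEK293 cells in medium with 1% charcoal/dextran-treated FBS were exposed to compounds for 16 h at 37 C. Beta-lactamase activity was read with CCF4 substrate (405 nm excitation, 460/530 nm emission).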

[10] = molecular target: Vitamin D3 receptor (Homo sapiens) (UniProt P11473); assay: qHTS assay for small molecule antagonists of vitamin D receptor signaling (AID 588541); conditions: HEK293T VDR-UAS-bla, beta-lactamase ratio, antagonist mode; series mostly up to 76.7 µM;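 note: receptor activated by calcitriol during compound treatment; % is set by controls: 0 for no effect and ±100 for the full control effect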
Summary of the method: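 Antagonist-mode beta-lactamase reporter assay: HEK293T VDR-UAS-bla cells were exposed to titrated compound alongside 1-alpha,25-dihydroxyvitamin D3 at 3 nM final for 16 h. Values were normalized to the 50 nM agonist control and DMSO basal, with IC50 and efficacy from Hill equation fits.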

[11] = molecular target: Retinoic acid receptor RXR-alpha (Homo sapiens) (UniProt P19793); assay: qHTS assay for small molecule antagonists of retinoid X receptor alpha signaling (AID 588546; active = well fitted inhibition curve with a large enough effect in the signal ratio, with a control signal flat, not every such curve was filed as active; the % refers to the signal ratio; note: potency is the fitted concentration of half-maximal effect;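 for max response: cells stimulated with 9-cis-retinoic acid as agonist; % is set by controls: 0 for no effect and ±100 for the full control effect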); conditions: HEK293T RXRa-UAS-bla, beta-lactamase ratio, antagonist mode
Summary of the method: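 Beta-lactamase reporter inhibition, read as CCF4 fluorescence ratio (ex 405, em 460/530 nm) after 2 h at RT. HEK293T UAS-bla cells, 2500/well, were stimulated with 9-cis-RA at 500 or 100 nM final alongside test compound for 18 h at 37 C.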

[12] = Nrf2 qHTS screen for inhibitors: Validation (AID 493153; active = well fitted inhibition curve with a large enough effect in the main read-out, with a control signal flat, not every such curve was filed as active; note: potency is the fitted concentration of half-maximal effect); conditions: A549 ARE-Fluc reporter, 18-24 h; Potency: luciferase luminescence; viability change: measured here: cytotoxicity max response
Summary of the method: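 A549 cells carrying an ARE-driven firefly luciferase reporter, in 5% FBS OPTI-MEM, were treated with compounds in concentration-response for 18-24 h at 37°C. Viability was read by CellTiter-Fluor fluorescence, then Nrf2 activity by luciferase luminescence.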

[13] = molecular target: Estrogen receptor (Homo sapiens) (UniProt P03372); assay: qHTS assay for small molecule agonists of estrogen receptor alpha signaling (AID 588514); conditions: ER-alpha-UAS-bla HEK293, beta-lactamase ratio, 18 h; series mostly up to 76.8 µM;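 note: 0% = vehicle only and 100% = reference agonist; nearly all actives have a fitted effect of over 70% in size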
Summary of the method: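 ER-alpha-UAS-bla GripTite HEK 293 cells in medium with 2% charcoal/dextran-treated FBS were treated with compound titrations at 37 C for 18 hrs; beta-lactamase reporter read by CCF4 fluorescence after 2 hrs at RT.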

[14] = molecular target: Glucocorticoid receptor (Homo sapiens) (UniProt P04150); assay: qHTS assay for small molecule antagonists of glucocorticoid receptor signaling (AID 588533; active = well fitted inhibition curve with a large enough effect in the signal ratio, with a control signal flat, not every such curve was filed as active; the % refers to the signal ratio;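 note: cells stimulated with 2 nM dexamethasone as agonist; % is set by controls: 0 for no effect and ±100 for the full control effect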); conditions: HeLa MMTV-bla, GRE beta-lactamase ratio, antagonist mode, 18 h; series mostly up to 76.8 µM
Summary of the method: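 Antagonist-mode qHTS: compound titrations added to GRE-bla HeLa cells, then dexamethasone 2 nM final; 18 h, 37 C. CCF4 FRET fluorescence normalized to dexamethasone and DMSO; IC50 from Hill fit.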

[15] = qHTS assay for small molecule activators of the nuclear factor-kappa B (NF-kB) signaling pathway (AID 651749; active = well fitted activation curve with a large enough effect in the signal ratio; the % refers to the signal ratio; note: % of control where 0% means no effect); conditions: NF-kB-bla ME-180 cells, beta-lactamase FRET ratio, 16 h; activation: stronger effect = higher value
Summary of the method: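 Stably transfected ME-180 line; NF-kB response element upstream of beta-lactamase. Treatment: compound or DMSO, 16 hr. Detection: fluorescent FRET substrate.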

[16] = qHTS assay for small molecule agonists of the antioxidant response element (ARE) signaling pathway measured by Nrf2-dependant transcriptional activity (AID 720636; active = well fitted curve in the direction sought with a large enough effect in the repeat runs; an effect the other way counts as inactive or inconclusive; note: % of control where 0% means no effect); conditions: ARE-luc HepG2, Nrf2 luciferase reporter, 16 h; series mostly up to 92.4 µM
Summary of the method: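 ARE-luc HepG2 cells carrying an Nrf2-responsive luciferase reporter were plated in medium with 1% dialyzed FBS, left 6 hr at 37 C to attach, then exposed to compound for 16 hr. Luciferase luminescence was read after ONE-Glo addition.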

[17] = qHTS assay for cell viability of the p53RE-bla HCT-116 cell line (AID 743292; active = well fitted curve in the direction sought with a large enough effect; an effect the other way counts as inactive or inconclusive; note: % is set by controls: 0 for no effect and ±100 for the full control effect; nearly all actives have a fitted effect of over 55% in size); conditions: p53RE-bla HCT-116 viability, ATP luminescence, 16 h; series mostly up to 95 µM
Summary of the method: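 CellSensor p53RE-bla HCT-116 cells, 4,000/well, preincubated 5 h at 37 C, then exposed to compounds in DMSO for 16 h at 37 C. Viability read as CellTiter-Glo luminescence (intracellular ATP) after 30 min at room temperature.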

[18] = molecular target: Nuclear receptor subfamily 1 group I member 2 (Rattus norvegicus) (UniProt Q9R1A7); assay: qHTS assay for small molecule activators of the rat pregnane X receptor (rPXR) signaling pathway (AID 651751; call rule not given here; note: 0% is about no effect); conditions: rPXR reporter cells, luciferase (One-Glo), 24 h
[19] = molecular target: Peroxisome proliferator-activated receptor gamma (Homo sapiens) (UniProt P37231); assay: qHTS assay for small molecule antagonists of peroxisome proliferator-activated receptor gamma signaling (AID 588537; active = well fitted inhibition curve with a large enough effect in the signal ratio, with a control signal flat, not every such curve was filed as active; the % refers to the signal ratio; note: potency is the fitted concentration of half-maximal effect); conditions: HEK293 PPARg-UAS-bla, beta-lactamase ratio, antagonist mode; series mostly up to 76.8 µM
Summary of the method: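 Inhibitors of agonist-stimulated UAS-bla reporter activity were sought in HEK293 cells; rosiglitazone (50 nM) defined full signal and DMSO baseline. Curves fitted to Hill model gave IC50 and efficacy.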

[20] = qHTS assay for small molecule activators of the human pregnane X receptor (PXR) signaling pathway (AID 720659; call rule not given here; note: 0% is about no effect); conditions: DPX-2 HepG2 CYP3A4-luciferase, 24 h; series mostly up to 92.3 µM

Sequence of Glucocorticoid receptor (Homo sapiens) (P04150 whole entry, looked up, the tested form may be a part): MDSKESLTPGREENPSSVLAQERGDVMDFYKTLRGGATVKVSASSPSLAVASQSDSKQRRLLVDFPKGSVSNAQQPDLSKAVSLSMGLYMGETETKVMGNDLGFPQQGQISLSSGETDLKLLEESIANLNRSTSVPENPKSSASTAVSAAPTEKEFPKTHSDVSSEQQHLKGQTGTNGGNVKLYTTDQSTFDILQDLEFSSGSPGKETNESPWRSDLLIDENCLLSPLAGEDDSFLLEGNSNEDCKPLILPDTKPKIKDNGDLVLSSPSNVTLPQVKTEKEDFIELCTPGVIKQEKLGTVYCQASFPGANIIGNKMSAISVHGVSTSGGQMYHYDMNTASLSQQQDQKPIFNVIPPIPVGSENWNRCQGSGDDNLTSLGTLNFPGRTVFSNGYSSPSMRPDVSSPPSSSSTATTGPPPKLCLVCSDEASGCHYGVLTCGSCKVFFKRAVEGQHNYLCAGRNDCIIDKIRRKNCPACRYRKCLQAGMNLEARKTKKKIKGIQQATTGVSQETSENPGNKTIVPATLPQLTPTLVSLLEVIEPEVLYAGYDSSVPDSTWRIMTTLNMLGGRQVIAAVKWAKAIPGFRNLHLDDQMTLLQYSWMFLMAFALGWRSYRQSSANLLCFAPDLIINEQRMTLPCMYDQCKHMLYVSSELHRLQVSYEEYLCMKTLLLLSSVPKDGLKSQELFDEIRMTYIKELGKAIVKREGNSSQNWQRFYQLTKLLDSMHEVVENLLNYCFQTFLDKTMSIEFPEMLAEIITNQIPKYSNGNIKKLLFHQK
Sequence of Nuclear receptor subfamily 1 group I member 2 (Rattus norvegicus) (Q9R1A7 whole entry, looked up): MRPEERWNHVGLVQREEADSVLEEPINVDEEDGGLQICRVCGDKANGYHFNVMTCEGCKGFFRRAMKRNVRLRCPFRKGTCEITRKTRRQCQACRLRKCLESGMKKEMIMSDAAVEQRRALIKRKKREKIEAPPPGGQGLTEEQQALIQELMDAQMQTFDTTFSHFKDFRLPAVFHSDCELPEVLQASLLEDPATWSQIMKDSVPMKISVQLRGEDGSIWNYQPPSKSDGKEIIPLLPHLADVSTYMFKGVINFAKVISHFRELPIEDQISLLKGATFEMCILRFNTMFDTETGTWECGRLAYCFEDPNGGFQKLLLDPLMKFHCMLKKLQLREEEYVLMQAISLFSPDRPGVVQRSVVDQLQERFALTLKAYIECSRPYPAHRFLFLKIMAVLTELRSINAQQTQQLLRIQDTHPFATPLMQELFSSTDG
Sequence of Vitamin D3 receptor (Homo sapiens) (P11473 whole entry, looked up): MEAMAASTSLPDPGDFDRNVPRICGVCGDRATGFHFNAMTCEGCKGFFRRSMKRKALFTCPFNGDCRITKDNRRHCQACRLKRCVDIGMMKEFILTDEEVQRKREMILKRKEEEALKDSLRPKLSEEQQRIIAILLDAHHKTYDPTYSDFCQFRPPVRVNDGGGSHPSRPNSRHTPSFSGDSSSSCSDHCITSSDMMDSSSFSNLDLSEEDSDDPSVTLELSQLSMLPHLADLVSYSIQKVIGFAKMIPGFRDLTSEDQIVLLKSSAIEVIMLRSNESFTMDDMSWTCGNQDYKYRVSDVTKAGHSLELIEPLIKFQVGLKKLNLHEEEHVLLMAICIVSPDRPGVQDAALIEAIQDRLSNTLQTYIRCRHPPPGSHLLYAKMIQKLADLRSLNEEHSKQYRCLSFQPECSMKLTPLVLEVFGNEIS
Sequence of Bile acid receptor (Homo sapiens) (Q96RI1 whole entry, looked up): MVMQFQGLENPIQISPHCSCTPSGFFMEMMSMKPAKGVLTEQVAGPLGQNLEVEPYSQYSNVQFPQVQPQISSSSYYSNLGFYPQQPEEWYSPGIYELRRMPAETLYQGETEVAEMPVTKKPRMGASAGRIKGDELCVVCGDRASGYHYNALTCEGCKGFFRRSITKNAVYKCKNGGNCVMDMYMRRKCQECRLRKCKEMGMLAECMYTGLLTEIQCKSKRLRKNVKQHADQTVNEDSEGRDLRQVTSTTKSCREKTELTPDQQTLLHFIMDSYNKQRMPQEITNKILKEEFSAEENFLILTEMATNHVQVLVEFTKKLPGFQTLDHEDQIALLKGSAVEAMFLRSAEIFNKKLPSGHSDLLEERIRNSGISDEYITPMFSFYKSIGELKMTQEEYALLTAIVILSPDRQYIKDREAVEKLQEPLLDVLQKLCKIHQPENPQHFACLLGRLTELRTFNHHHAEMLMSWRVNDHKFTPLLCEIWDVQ
Sequence of Peroxisome proliferator-activated receptor gamma (Homo sapiens) (P37231 whole entry, looked up): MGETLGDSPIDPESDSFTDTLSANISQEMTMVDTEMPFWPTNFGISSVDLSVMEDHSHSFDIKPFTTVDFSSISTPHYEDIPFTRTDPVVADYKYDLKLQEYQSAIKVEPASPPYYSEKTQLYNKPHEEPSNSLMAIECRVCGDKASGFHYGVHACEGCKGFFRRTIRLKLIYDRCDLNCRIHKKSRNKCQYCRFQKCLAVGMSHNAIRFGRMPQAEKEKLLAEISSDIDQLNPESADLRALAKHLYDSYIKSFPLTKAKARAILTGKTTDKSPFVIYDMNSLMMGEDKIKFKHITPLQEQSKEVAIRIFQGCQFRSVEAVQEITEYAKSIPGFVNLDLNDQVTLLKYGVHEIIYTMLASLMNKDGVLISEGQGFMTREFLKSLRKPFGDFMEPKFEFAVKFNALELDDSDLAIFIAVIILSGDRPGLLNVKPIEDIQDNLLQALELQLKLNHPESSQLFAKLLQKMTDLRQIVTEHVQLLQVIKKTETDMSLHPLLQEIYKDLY
Sequence of Peroxisome proliferator-activated receptor delta (Homo sapiens) (Q03181 whole entry, looked up): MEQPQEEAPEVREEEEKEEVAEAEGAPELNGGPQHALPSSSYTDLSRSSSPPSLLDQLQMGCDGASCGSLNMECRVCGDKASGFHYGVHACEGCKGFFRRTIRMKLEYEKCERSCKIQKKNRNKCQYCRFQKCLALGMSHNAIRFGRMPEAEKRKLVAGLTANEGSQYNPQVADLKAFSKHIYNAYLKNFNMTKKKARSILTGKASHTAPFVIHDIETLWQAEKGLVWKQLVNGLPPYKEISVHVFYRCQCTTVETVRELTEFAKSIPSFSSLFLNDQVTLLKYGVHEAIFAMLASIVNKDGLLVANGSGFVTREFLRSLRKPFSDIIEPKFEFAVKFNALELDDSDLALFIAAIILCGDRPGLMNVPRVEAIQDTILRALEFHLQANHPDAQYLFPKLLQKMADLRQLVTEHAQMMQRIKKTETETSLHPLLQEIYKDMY
Sequence of Estrogen receptor (Homo sapiens) (P03372 whole entry, looked up): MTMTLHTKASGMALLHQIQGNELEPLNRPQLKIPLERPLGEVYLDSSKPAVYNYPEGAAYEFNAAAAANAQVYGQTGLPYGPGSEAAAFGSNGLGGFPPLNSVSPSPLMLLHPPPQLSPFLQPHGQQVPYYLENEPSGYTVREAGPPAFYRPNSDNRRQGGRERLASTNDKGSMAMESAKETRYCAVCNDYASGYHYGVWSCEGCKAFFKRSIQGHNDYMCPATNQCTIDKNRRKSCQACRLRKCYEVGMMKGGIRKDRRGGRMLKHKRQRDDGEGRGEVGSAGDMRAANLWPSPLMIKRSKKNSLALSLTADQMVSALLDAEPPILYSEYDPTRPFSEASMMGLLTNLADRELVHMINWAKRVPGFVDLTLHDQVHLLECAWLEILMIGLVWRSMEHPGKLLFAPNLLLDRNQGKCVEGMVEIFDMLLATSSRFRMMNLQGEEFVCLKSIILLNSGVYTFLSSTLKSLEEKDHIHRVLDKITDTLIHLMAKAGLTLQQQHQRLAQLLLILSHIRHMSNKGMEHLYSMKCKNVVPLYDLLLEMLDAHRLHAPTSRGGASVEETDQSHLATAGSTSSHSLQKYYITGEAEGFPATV
Sequence of Retinoic acid receptor RXR-alpha (Homo sapiens) (P19793 whole entry, looked up): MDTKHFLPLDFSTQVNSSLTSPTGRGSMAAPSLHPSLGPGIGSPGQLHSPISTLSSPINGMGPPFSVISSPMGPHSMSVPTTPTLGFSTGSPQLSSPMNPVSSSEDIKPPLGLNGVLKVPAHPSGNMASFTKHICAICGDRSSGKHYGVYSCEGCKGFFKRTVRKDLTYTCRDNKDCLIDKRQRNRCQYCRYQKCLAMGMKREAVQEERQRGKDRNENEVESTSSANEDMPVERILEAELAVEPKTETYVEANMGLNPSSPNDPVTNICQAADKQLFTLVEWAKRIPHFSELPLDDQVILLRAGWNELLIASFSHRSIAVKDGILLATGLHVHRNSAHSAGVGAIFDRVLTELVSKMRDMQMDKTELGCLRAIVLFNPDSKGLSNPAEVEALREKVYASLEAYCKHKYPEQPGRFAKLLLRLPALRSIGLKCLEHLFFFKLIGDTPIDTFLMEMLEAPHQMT
Sequence of Cytochrome P450 2D6 (Homo sapiens) (P10635 whole entry, looked up): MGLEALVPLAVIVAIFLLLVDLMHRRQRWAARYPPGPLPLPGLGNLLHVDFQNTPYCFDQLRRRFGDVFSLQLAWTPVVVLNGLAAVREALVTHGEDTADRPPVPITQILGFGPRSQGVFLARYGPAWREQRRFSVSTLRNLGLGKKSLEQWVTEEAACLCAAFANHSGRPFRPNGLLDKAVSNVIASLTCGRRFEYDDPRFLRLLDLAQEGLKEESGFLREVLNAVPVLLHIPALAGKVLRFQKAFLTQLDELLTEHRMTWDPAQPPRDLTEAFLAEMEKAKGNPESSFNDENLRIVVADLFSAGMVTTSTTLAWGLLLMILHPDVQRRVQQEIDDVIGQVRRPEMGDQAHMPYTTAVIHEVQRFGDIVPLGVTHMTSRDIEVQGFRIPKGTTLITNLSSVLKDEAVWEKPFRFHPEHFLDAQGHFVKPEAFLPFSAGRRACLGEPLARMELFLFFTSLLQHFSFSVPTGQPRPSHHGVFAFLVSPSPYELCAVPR

c1cc2cc(c1)C[n+]1ccc(c3ccccc31)NCc1ccc(cc1)CNc1cc[n+](c3ccccc13)C2
inactive: Potency [1] > 46 µM
active: Potency [2] 2.51 µM

CC(C)[C@H]1C(=O)N2CCC[C@@H]2[C@]2(O)O[C@@](NC(=O)[C@H]3C=C4c5cccc6[nH]cc(c56)C[C@H]4N(C)C3)(C(C)C)C(=O)N12
inactive: Potency [1] > 46 µM | Potency [3] > 46 µM | Potency [4]

CN[C@H]1[C@H]2[C@H]3CCN2C[C@@H]1O3
inactive: Potency [3] > 46 µM | Potency [2] | Potency [4]

C#CCN1CC(=O)N(COC(=O)[C@@H]2[C@@H](C=C(C)C)C2(C)C)C1=O
-9.7%: max response [7]
inactive: Potency [5] | activation [6] -0.459% | Potency [8] | Potency [9] | Potency [10] | max response [11] -19.9%

CC[C@@H](CO)Nc1nc(NCc2ccccc2)c2ncn(C(C)C)c2n1
-22.6%: viability change [12]
active: Potency [12] 18.4 µM

CC(C)=CC1C(C(=O)OCc2coc(Cc3ccccc3)c2)C1(C)C (stereo not drawn)
-29.1%: max response [7]
inactive: Potency [13] | Potency [5] | activation [6] 2.93% | Potency [14] | Potency [8] | Potency [9] | Potency [10] | activation [15] 0.13% | Potency [16] | Potency [17] | max response [18] 7.41%

CSc1nc(NC(C)C)nc(NC(C)C)n1
inactive: Potency [13] | Potency [19] | Potency [16]

N#Cc1c(Cl)c(Cl)c(Cl)c(C#N)c1Cl
inactive: Potency [16]
active: Potency [11] 7.08 µM

O=C(NC(=O)c1c(F)cccc1F)Nc1ccc(Cl)cc1
-32.8%: max response [7]
inactive: Potency [13] | Potency [5] | Potency [8] | Potency [19] | Potency [10] | max response [11] -3.02% | activation [15] 0.393% | Potency [17] | max response [18] 11% | outcome [20]

CCCCN(CC)c1c([N+](=O)[O-])cc(C(F)(F)F)cc1[N+](=O)[O-]
41.5%: max response [7]
inactive: activation [6] -5.8% | Potency [14] | Potency [8] | Potency [19] | max response [11] -14% | activation [15] -1.55% | Potency [16] | Potency [17] | max response [18] 3.44%

O=C1C=C2C(=CCOC2O)O1 (stereo not drawn)
active: Potency [19] 20 µM
inactive: Potency [13] | activation [15] 2.18% | max response [18] -14.8% | outcome [20]

CC(C)N(C(=O)CCl)c1ccccc1
inactive: activation [6] -11.4% | Potency [17] | outcome [20]
